CYP2C9 inhib – blockers of cytochrome P450 2C9 activity – biochemical, luminescence, ADME assay, primary screen; CYP2C9 Supersomes, luciferin-H conversion; 96,000 tested, 20% active; inhibition, % at 5 µM; AID 777, 2007; P11712;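 active = blocking of liver enzyme CYP2C9 beyond about 50% at 5 µM, limit read from the data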
Target sequence (P11712 whole entry, looked up): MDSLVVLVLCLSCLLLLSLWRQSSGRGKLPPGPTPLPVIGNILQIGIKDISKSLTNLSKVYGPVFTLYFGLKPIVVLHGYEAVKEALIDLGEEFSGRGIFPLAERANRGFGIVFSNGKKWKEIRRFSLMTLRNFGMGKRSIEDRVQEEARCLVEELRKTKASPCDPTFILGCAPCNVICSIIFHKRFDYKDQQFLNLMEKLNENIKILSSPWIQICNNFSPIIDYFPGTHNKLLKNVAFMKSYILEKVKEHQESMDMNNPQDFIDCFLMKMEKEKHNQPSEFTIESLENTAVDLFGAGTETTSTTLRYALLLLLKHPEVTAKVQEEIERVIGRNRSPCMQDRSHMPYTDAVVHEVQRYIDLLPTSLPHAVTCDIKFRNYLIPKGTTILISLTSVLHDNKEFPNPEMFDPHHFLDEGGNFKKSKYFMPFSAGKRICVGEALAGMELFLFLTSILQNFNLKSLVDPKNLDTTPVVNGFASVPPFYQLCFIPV
CYP2C9 act – human CYP2C9 activators, primary screen, biochemical, luminescence; Cytochrome P450 2C9 (Homo sapiens), P11712; recombinant CYP2C9, luciferin-H conversion; stronger effect = higher value; factor 1 = untreated enzyme, 0 = blocked; AID 1024, 2008; activation factor at 5 µM; 96,000 tested, 1.4% active;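 active = activation factor of 2 or more for CYP2C9 at a 5 µM dose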;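 note: 0 = sulfaphenazole-blocked wells and 1 = vehicle-only wells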
CYP2C19 activ – human CYP2C19 activators, primary screen, biochemical, luminescence; Cytochrome P450 2C19 (Homo sapiens), P33261; recombinant CYP2C19, luciferin-H EGE luminescence; stronger effect = higher value; 0 = fully inhibited enzyme, 1 = untreated enzyme; activation factor at 5 µM; 96,000 tested, under 10 active; AID 1025, 2008;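 active = activation factor of at least 2 at 5 µM in the primary screen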;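 note: 0 = wells with 2.5 mM tranylcypromine and 1 = vehicle-only wells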
CYP2C19 inh – blockers of cytochrome P450 2C19 activity – biochemical, luminescence, ADME assay, primary screen; P33261; CYP2C19 Supersomes, luciferin-H EGE luminescence, 30 min; inhibition, % at 5 µM; 96,000 tested, 21% active; AID 778, 2007;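 active = CYP2C19 inhibition above a set limit at 5 µM in the primary screen, cut at about 50% in these data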;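 note: plate controls were negative control wells for no effect and 2.5 mM tranylcypromine positive control for full effect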
CD11b adhes enh – enhancers of CD11b/CD18 adhesion to fibrinogen, primary screen, K562 cells, luminescence; ATPlite luminescence; activation, % at 10 µM; 93,000 tested, 0.07% active;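 active = 10 µM primary screen giving 50% or more activity, confirmed by 40% or more on retest at that dose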
CD11b adhes inh – inhibitors of CD11b/CD18 adhesion to fibrinogen, primary screen, K562 cells, luminescence. ATPlite luminescence; Mn2+ added to activate the integrin. AID 1497, 2009. 93,000 tested, 0.54% active. Integrin beta-2 (Homo sapiens) + Integrin alpha-M (Homo sapiens), P05107+P11215. inhibition, % at 10 µM;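 active = primary inhibition of 50% or more at 10 µM, then 40% or more on retest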
An asterisk follows results filed as active; nt = no result shown. This is a sample that favours compounds with a hit; in the whole collection about 28% have one here.

SMILES	CYP2C9 inhib	CYP2C9 act	CYP2C19 activ	CYP2C19 inh	CD11b adhes enh	CD11b adhes inh
COc1ccc(N(CC(=O)O)S(=O)(=O)c2c(C)n[nH]c2C)cc1	-14	1.1	1.1	-12	-2	6
c1ccc2c(c1)CCN2CCN1CCc2ccccc21	21	0.8	0.7	27	4	-23
CC1Cc2nc(SCC(=O)OCc3ccccc3)n(C)c(=O)c2S1 (centres undefined)	77*	0.2	0.1	87*	-3	7
CCOC(=O)CC(=O)CSc1ccc2nnc(-c3ccc(C)cc3)n2n1	55*	0.5	0.9	14	-1	-22
CC(CCc1ccccc1)NC(=O)C1CCN(c2nnc(-n3cccc3)s2)CC1 (centres undefined)	12	0.9	1.1	-14	-4	7
CC12CCC(C(=O)N(c3ccccn3)c3ccccn3)(OC1=O)C2(C)C (centres undefined)	-8	1.1	1	2	0	-6
COC(=O)C1C(=O)C2=C(CC1C)NC(C)=C(C(=O)OCc1ccc(OC)cc1)C2c1ccc(C)o1 (centres undefined)	80*	0.2	0.4	61*	6	6
COc1ccc2c(c1)C(=O)c1ccccc1CO2	9	0.9	0.9	11	0	18
CC(C)OCCCNC(=O)c1sc(=S)n(C)c1N	67*	0.3	0.4	57*	-1	-16
COc1ccc(C2C(C#N)=C(/N=C/N3CCN(C)CC3)OC3=C2C(=O)CC(C)(C)C3)cc1OC (centres undefined)	33	0.7	0.7	31	0	-9
COc1ccccc1OCc1ccc(C(=O)NC(C)(C)C)o1	6	0.9	0.8	16	8	14
CCN(CC)S(=O)(=O)c1ccc(NC(=O)c2c(-c3ccccc3)noc2C)cc1	46	0.5	0.4	65*	0	-3
Fc1ccc(CN(Cc2ccccc2)C(c2cccs2)c2nnnn2C2CCCCC2)cc1 (centres undefined)	23	0.8	1.1	-6	-4	32
CCOC(=O)N1CCC(NC(=O)c2ccc(CS(=O)(=O)c3c(Cl)cccc3Cl)o2)CC1	66*	0.3	1.1	-7	0	-7
Cc1cc(C)cc(OCC(=O)Nc2cccc(-c3nc4ncccc4o3)c2)c1	24	0.8	0.8	19	-3	4
C(=N\c1nc2ccccc2n1Cc1ccccc1)/c1cccs1	36	0.6	0.9	7	-5	1
CCOc1cccc2cc(-c3nnc(NCc4ccco4)s3)c(=O)oc12	-190	2.9*	0.9	10	59	3
COc1ccc(OC)c(NC(=O)CN(c2ccc(OC)c(Cl)c2)S(C)(=O)=O)c1	63*	0.4	0.6	39	-1	13
CCOC(=O)c1ccccc1NC(=O)CCNC(=O)Cn1cnc2ccccc2c1=O	52*	0.5	1	-3	-4	-5
O=c1cc(CN2CCc3ccccc32)nc2sccn12	67*	0.3	0.4	57*	7	-12
CC(C)c1ccc(NC(=O)COc2nnc(-c3cccs3)c(-c3cccs3)n2)cc1	86*	0.1	0.2	80*	-2	-11
Cn1ncc2nnn(-c3ccccc3)c(=O)c21	-12	1.1	1.1	-10	0	-20
CCCCOC(=O)NC1CCS(=O)(=O)C1 (centres undefined)	-21	1.2	1.1	-6	2	-4
O=C(CCc1ccccc1)Nc1cc(C(F)(F)F)ccc1Cl	-291	3.9*	0.4	62*	nt	nt
CC(Sc1ccccc1)C(=O)Nc1ccccc1C(=O)N1CCOCC1 (centres undefined)	10	0.9	0.9	12	-2	-2
SMILES	CYP2C9 inhib	CYP2C9 act	CYP2C19 activ	CYP2C19 inh	CD11b adhes enh	CD11b adhes inh
Cc1ccc(OCC(=O)Nc2ccc(F)cc2)cc1	36	0.6	0.4	57*	-1	4
COC(=O)CCCc1nc2ccccc2s1	24	0.8	0.6	38	nt	nt
O=CN1CC(=O)N(c2ccccc2)c2c([nH]c3ccccc23)C1	28	0.7	0.2	79*	nt	nt
Clc1cccc(CSc2nc3ccncc3[nH]2)c1	76*	0.2	0	100*	2	17
O=C(CCN1C(=O)C2C3C=CC(C4CC34)C2C1=O)Oc1cccc2cccnc12 (centres undefined)	-2	1	0.9	15	-2	-2
O=S(=O)(c1ccc(F)c(F)c1)N1CCN(Cc2ccc3c(c2)OCO3)CC1	43	0.6	0.8	19	-2	-6
Cc1ccc(-n2c(SCC(N)=O)nnc2-c2ccc(S(=O)(=O)N3CCCCC3)cc2)c(C)c1	82*	0.2	0.9	8	1	0
Cc1cc(C)cc(N(CC(=O)N2CCN(c3ccccc3)CC2)S(=O)(=O)c2c(C)noc2C)c1	24	0.8	0.7	31	1	-10
CC(=O)c1ccc(S(=O)(=O)N2CCCC2)cc1	60*	0.4	0.8	17	-6	18
O=S1(=O)CC(O)C(N2CCC(c3ccccc3)CC2)C1 (centres undefined)	-17	1.2	1	-2	8	-10
Cc1sc2ncnc(NCC(c3ccco3)N3CCCC3)c2c1C (centres undefined)	48	0.5	0.7	28	-2	-4
O=C(c1ccc(Cl)c(S(=O)(=O)NCc2ccco2)c1)N1CCN(c2ccc(F)cc2)CC1	0	1	0.8	24	-3	7
O=C(CSc1nnc(C2CCCCC2)n1Cc1ccccc1)NCc1ccco1	66*	0.3	0.6	43	-4	2
CC(=O)c1c(OC(=O)c2ccco2)c2ccccc2n1C	23	0.8	0.4	62*	7	2
COc1ccc(N(CC(=O)Nc2ccc3c(c2)OCCO3)S(C)(=O)=O)c(OC)c1	84*	0.2	0.7	26	1	-19
CCCC/C(O)=C1\C(=O)CC(C)(C)CC1=Nc1ccc(OC)cc1	44	0.6	0.4	57*	-3	18
CCn1c(Cc2ccccc2)nnc1SCC(=O)Nc1nnc(-c2ccccc2)s1	30	0.7	0.5	48	-4	-3
Nc1nc(-c2ccccc2)cs1	-6	1.1	1	4	-1	-33
COc1ccc(-c2cc(C(F)(F)F)nc(SCC(=O)Nc3cc(C)on3)n2)cc1	-10	1.1	1.1	-6	-5	-3
Cc1c(Cc2c(Cl)cccc2Cl)c(=O)ccn1C(C)c1ccccc1 (centres undefined)	45	0.6	0.1	90*	nt	nt
CCN1CCN(C(=O)C2CCN(C(=O)c3cc4sccc4n3CC)CC2)CC1	-3	1	1.1	-7	-1	4
COC(=O)c1ccccc1NC(=O)CSc1nc(N)cc(N)n1	6	0.9	0.7	34	-3	4
CS(=O)(=O)N1CC(C(=O)NC2CC2)Oc2ccc(Cl)cc21 (centres undefined)	29	0.7	0.5	46	2	-3

From PubChem
